In the library only some 4.5% were active in any assay of this set; here they are far more common.
FBA Mtb inh – Mtb FBA enzyme inhibitors, primary screen, biochemical, fluorescence, strain H37Rv; purified M. tuberculosis FBA, fluorescence read-out; 2.3% of 360,000 active; Fructose-bisphosphate aldolase (Mycobacterium tuberculosis (strain ATCC 25618 / H37Rv)), …; inhibition, % at 1 µM; in the data active means inhibition above about 27%
Target sequence (P9WQA3 whole entry, looked up): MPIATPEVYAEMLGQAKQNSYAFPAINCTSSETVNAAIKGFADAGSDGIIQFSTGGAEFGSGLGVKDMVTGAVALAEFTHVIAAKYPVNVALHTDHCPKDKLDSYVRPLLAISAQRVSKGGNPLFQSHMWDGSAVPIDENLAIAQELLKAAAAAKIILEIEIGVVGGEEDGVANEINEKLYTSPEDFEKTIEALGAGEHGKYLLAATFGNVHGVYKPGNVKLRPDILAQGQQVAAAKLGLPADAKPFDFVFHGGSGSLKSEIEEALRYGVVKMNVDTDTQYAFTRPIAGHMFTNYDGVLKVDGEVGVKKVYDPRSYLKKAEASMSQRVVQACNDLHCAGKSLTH
PrPC TRFRET – inhibitors of human cell surface prion protein PrPC, primary screen, cell-based, TR-FRET. TR-FRET read-out. inhibition, % at 13.8 µM. Major prion protein (Homo sapiens), P04156. AID 720596, 2013. 0.43% of 370,000 active; in the data active means inhibition above about 24%
BJeLR viability – MLPCN primary cell-based screen for lethality selective to Ras in HRASV12 cells | BJeLR (HRASV12) viability, CellTiter-Glo ATP luminescence, 48 h | inhibition, % (test concentration not listed) | 0.17% of 300,000 active | AID 1554, 2009; in the data active means inhibition above about 50%
PrP 5UTR inh – inhibition of PrP 5' UTR reporter expression; cell-based PrP 5' UTR mRNA reporter, plate reader; inhibition, % (no concentration beside the values); 0.35% of 340,000 active; in the data active means inhibition above about 52%
GDH-TPI counter – GDH-TPI coupling enzyme inhibitors, primary screen, artefact control for M. tuberculosis FBA inhibitor project, biochemical, absorbance, full deck. GDH-TPI coupled enzyme counterscreen, NADH absorbance. inhibition, % at 4.8 µM. 1.2% of 360,000 active. AID 588335, 2011; in the data active means inhibition above about 30%
PfHsp40 yeast – rescue of yeast from PfHsp40 toxicity, primary screen, S. cerevisiae, ATP luminescence; S. cerevisiae expressing PfHsp40, growth rescue; growth rescue, % at 12.5 µM; 0.68% of 340,000 active; in the data active means growth rescue above about 28%, passing the limit was not always enough;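 further: yeast W303a lacking pdr1 and pdr3 grown in galactose medium; growth measured after three days at 30 °C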
PrPC TRFRET cf – confirmation of inhibitors of cell surface human prion protein, confirmation, cell-based, TR-FRET. inhibition, % at 13.8 µM. AID 743200, 2013. 65% of 1,500 active. cell surface PrPC level. shares compounds with PrPC TRFRET; in the data active means inhibition above about 25%
LD9 cytotox – cytotoxicity in LD9 cells, cytotoxicity control for cell surface PrPc inhibitor project, cell-based, luminescence, high throughput; shares compounds with PrPC TRFRET; luminescence viability; inhibition, % at 13.8 µM; 29% of 1,500 active; AID 743201, 2013; in the data active means inhibition above about 9.5%
Each line names hits and unclear results; the compound was inactive in the other large screens (follow-up assays come after a bar, where shown).

Cc1ccc(S(=O)(=O)Nc2cccc3cccnc23)cc1	PrPC TRFRET 39, PfHsp40 yeast inconclusive | PrPC TRFRET cf 72 | LD9 cytotox 82
C/C=C(/C)C(=O)O[C@@H]1c2c(ccc3ccc(=O)oc23)OC(C)(C)[C@@H]1OC(=O)/C(C)=C\C	none
C[n+]1cc2c3c(ccc2c2ccc4cc5c(cc4c21)OCO5)OCO3	PrPC TRFRET 87 (no result: FBA Mtb inh, BJeLR viability, PrP 5UTR inh, GDH-TPI counter, PfHsp40 yeast) | PrPC TRFRET cf 101 | LD9 cytotox 99
O=C(O)c1cc(N/N=C/C(Cl)=C/c2ccccc2)ccc1Cl	none
Cc1ccc(S(=O)(=O)N(C)C)cc1NC(=O)c1cncc(Br)c1	PrPC TRFRET 27 | PrPC TRFRET cf inactive | LD9 cytotox inactive
CCn1cc(CCC(=O)O)c(C)n1	none
